Results taken from the supplement of paper PMC10849652.
Of roughly 8,800 targets only a part is listed; those with a hit were picked by preference. About 0.5% of all pairs of compound and target were hits.

How the values were obtained:
Assay in all cases: log2 fold change, soluble protein after heating vs DMSO (PISA); higher = thermal stabilisation; K562 lysate, 10 uM; active = over 0.2 and 3.5 SD of the protein, either way, in both replicates (recomputed)
[1] = compound: CS(=O)(=O)CCNCc1ccc(-c2ccc3ncnc(Nc4ccc(OCc5cccc(F)c5)c(Cl)c4)c3c2)o1 [lapatinib]
How it was run: (§1)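 To prepare the extract, K562 pellets were dounce-homogenised in PBS pH 7.4 with 1 mM MgCl2, giving crude material at 1 mg/mL protein. This was treated with 10 μM compound for 30 min, then heated in aliquots for 3 min over 48°C-58°C before pooling and addition of NP-40 to 0.5% at 4°C. Centrifugation at 21,000xg for 90 min left soluble protein in the supernatant, which TMTpro 16plex LC-MS/MS quantified with equalised channel sums. Results are log-two fold changes in thermal stability compared with solvent controls, from duplicates.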

[2] = compound: CS(=O)(=O)N1CCN(Cc2cc3nc(-c4cccc5[nH]ncc45)nc(N4CCOCC4)c3s2)CC1 [pictilisib]
How it was run: as §1

[3] = compound: C[C@@H](Oc1cc(-c2cnn(C3CCNCC3)c2)cnc1N)c1c(Cl)ccc(F)c1Cl [crizotinib]
How it was run: as §1

[4] = compound: C[C@H](C1=CC=C(C=C1)C(=O)NC2=C3C=CNC3=NC=C2)N
How it was run: as §1

[5] = compound: C[C@H](Nc1ncnc2nc[nH]c12)c1cc2cccc(Cl)c2c(=O)n1-c1ccccc1 [duvelisib]
How it was run: as §1

[6] = compound: Cc1cc(Nc2cc(CN3CCOCC3)c3nc(C)c(Cc4ccc(Cl)cc4F)n3n2)n[nH]1 [gandotinib]
How it was run: as §1

[7] = compound: Cc1cc(Nc2cc(N3CCN(C)CC3)nc(Sc3ccc(NC(=O)C4CC4)cc3)n2)n[nH]1 [tozasertib]
How it was run: as §1

[8] = compound: Cc1ccc(-n2nc(C(C)(C)C)cc2NC(=O)Nc2ccc(OCCN3CCOCC3)c3ccccc23)cc1 [doramapimod]
How it was run: as §1

[9] = compound: Cc1ccc(NC(=O)c2ccc(CN3CC[C@H](N(C)C)C3)c(C(F)(F)F)c2)cc1Nc1nccc(-c2cncnc2)n1 [bafetinib]
How it was run: as §1

[10] = compound: Cc1cccc(CC(=O)N2CCc3c2ccc(-c2cn(C)c4ncnc(N)c24)c3F)n1
How it was run: as §1

Measured: log2 fold change

PAXBP1 (UniProt Q9Y5B6)
inactive: [1] 0.002 | [2] -0.077 | [3] -0.027 | [4] -0.037 | [5] -0.008 | [6] -0.029 | [7] 0.012 | [8] 0.038 | [9] -0.024 | [10] 0.002

NIT2 (UniProt Q9NQR4)
UniProt Q9NQR4, sequence (Q9NQR4 whole entry, looked up): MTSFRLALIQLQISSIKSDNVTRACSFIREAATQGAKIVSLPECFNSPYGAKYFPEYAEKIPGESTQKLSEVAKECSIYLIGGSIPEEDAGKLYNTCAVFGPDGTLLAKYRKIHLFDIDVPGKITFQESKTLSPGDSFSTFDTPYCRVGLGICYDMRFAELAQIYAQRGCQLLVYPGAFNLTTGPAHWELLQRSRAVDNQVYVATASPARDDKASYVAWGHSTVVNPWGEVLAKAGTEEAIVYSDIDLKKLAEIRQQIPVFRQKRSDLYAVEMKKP
inactive: [1] 0.002 | [2] -0.048 | [3] -0.026 | [4] -0.008 | [5] 0.011 | [6] -0.01 | [7] 0.002 | [8] -0.023 | [9] 0.011 | [10] -0.06

NSUN2 (UniProt Q08J23)
inactive: [1] -0.009 | [2] -0.006 | [3] -0.024 | [4] 0.072 | [5] -0.005 | [6] -0.05 | [7] -0.011 | [8] -0.009 | [9] -0.038 | [10] -0.007

MYO1D (UniProt O94832)
inactive: [1] 0.014 | [2] -0.051 | [3] -0.035 | [4] 0.016 | [5] -0.028 | [6] -0.072 | [7] 0.01 | [8] 0.011 | [9] -0.041 | [10] -0.005

MSI2 (UniProt Q96DH6)
UniProt Q96DH6, sequence (Q96DH6 whole entry, looked up): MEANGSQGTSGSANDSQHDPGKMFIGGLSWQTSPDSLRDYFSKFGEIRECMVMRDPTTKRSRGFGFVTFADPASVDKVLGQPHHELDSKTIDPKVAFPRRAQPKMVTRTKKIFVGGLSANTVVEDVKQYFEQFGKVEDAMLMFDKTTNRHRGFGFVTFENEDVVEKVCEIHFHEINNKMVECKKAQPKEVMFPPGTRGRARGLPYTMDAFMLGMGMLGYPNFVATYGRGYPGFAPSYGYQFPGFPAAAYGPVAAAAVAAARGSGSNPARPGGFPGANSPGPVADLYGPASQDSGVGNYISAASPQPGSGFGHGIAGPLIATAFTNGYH
active: [8] -0.23
inactive: [1] 0 | [2] -0.057 | [3] 0.036 | [4] 0.024 | [5] -0.052 | [6] -0.031 | [7] 0.01 | [9] -0.066 | [10] 0.07

NEBL isoform 2 (UniProt O76041)
UniProt O76041, sequence (O76041 whole entry, looked up): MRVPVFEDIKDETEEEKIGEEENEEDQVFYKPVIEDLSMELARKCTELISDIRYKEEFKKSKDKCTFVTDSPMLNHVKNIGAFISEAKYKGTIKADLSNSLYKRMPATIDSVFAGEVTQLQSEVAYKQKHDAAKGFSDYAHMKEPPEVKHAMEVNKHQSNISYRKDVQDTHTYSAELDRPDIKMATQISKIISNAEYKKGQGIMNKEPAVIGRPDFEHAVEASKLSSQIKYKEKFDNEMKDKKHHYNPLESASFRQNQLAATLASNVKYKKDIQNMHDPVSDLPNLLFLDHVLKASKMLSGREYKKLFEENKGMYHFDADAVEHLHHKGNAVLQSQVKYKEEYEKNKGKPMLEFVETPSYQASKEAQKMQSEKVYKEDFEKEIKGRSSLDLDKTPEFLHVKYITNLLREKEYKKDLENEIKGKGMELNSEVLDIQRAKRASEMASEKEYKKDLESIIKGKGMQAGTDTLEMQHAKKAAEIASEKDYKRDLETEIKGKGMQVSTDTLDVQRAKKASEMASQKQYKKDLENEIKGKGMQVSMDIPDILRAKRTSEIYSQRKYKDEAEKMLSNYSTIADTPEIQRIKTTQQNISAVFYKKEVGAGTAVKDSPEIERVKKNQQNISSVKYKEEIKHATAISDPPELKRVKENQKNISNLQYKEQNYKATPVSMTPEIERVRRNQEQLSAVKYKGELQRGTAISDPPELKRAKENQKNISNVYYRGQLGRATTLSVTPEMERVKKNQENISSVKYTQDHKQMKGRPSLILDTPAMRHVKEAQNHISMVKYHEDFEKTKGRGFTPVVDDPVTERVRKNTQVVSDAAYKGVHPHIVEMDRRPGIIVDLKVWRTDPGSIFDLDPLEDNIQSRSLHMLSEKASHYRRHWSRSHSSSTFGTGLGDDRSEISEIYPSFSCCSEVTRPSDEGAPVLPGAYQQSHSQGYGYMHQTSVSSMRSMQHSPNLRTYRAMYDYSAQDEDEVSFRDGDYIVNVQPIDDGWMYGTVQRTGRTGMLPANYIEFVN
inactive: [1] 0.003 | [2] 0.044 | [3] 0.059 | [4] -0.135 | [5] -0.046 | [6] 0.094 | [7] -0.018 | [8] -0.018 | [9] 0.105 | [10] 0.073

NFKBIE (UniProt O00221)
inactive: [1] 0.03 | [2] 0.002 | [3] -0.027 | [4] 0.066 | [5] 0.03 | [6] -0.02 | [7] 0.07 | [8] 0.031 | [9] 0.012 | [10] 0.096

NUMBL (UniProt Q9Y6R0)
inactive: [1] 0.01 | [2] 0.111 | [3] 0.066 | [4] 0.018 | [5] 0.162 | [6] 0.176 | [7] 0.036 | [8] 0.247 | [9] 0.041 | [10] 0.036

MYD88 isoform 6 (UniProt Q99836)
UniProt Q99836, sequence (Q99836 whole entry, looked up): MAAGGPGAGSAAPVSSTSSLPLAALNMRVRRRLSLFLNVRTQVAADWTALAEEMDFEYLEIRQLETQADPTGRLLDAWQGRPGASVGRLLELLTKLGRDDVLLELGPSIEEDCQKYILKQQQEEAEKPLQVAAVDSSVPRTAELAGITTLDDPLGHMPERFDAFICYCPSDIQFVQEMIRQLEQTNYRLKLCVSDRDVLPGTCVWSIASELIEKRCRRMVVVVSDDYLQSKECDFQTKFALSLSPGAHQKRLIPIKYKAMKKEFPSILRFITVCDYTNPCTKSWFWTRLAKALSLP
inactive: [1] 0.014 | [2] -0.006 | [3] -0.007 | [4] -0.032 | [5] 0.03 | [6] -0.009 | [7] 0.068 | [8] 0.019 | [9] -0.018 | [10] 0

NIPSNAP3A (UniProt Q9UFN0)
inactive: [1] -0.007 | [2] -0.031 | [3] 0.021 | [5] 0.03 | [6] -0.197 | [7] -0.011 | [8] -0.029 | [9] 0.061
active: [4] 0.466 | [10] -0.276

NCAPG2 (UniProt Q86XI2)
inactive: [1] -0.062 | [2] -0.006 | [3] -0.048 | [4] -0.108 | [5] -0.052 | [6] -0.011 | [7] 0.023 | [8] 0.062 | [9] -0.074 | [10] 0.143

N6AMT1 (UniProt Q9Y5N5)
active: [4] 0.34
inactive: [1] -0.018 | [2] -0.038 | [3] -0.02 | [5] -0.017 | [6] -0.033 | [7] 0.008 | [8] 0.014 | [9] -0.109 | [10] -0.098

NPTN (UniProt Q9Y639)
UniProt Q9Y639, sequence (Q9Y639 whole entry, looked up): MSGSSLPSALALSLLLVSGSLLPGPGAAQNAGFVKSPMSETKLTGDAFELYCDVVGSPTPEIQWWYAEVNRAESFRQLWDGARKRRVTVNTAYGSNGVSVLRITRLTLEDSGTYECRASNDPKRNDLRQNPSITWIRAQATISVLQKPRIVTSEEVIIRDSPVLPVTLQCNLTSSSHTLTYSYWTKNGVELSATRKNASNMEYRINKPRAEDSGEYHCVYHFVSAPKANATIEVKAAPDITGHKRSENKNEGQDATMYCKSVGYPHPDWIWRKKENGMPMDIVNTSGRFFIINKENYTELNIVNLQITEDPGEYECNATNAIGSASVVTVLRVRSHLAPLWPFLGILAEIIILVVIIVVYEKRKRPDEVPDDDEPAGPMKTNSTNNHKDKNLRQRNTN
inactive: [1] -0.057 | [2] -0.045 | [3] -0.058 | [4] -0.011 | [5] 0.049 | [6] 0.003 | [7] 0.007 | [8] 0.056 | [9] -0.029 | [10] 0.011

MTMR6 (UniProt Q9Y217)
UniProt Q9Y217, sequence (Q9Y217 whole entry, looked up): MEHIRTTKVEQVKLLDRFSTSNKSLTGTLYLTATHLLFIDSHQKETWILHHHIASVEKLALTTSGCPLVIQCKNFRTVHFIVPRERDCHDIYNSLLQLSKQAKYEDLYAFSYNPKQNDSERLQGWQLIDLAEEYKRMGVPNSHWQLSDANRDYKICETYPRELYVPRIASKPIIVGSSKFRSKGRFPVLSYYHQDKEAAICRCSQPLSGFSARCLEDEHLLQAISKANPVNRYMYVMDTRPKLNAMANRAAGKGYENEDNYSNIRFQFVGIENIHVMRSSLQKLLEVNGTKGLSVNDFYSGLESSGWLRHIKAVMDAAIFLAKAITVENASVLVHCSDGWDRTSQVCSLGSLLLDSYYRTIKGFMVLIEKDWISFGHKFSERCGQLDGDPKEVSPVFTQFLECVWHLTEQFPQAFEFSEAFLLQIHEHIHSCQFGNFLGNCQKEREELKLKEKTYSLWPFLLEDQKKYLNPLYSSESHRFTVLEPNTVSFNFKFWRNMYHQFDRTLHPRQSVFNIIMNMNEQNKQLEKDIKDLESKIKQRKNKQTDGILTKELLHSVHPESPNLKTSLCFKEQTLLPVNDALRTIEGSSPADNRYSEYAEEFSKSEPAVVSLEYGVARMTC
inactive: [1] 0.017 | [2] 0.025 | [3] -0.037 | [4] 0.071 | [5] 0.02 | [6] -0.024 | [7] 0.014 | [8] 0.056 | [9] 0.001 | [10] -0.113

NPLOC4 isoform 2 (UniProt Q8TAT6)
inactive: [1] 0.022 | [2] 0.003 | [3] -0.023 | [4] -0.087 | [5] 0.01 | [6] 0.046 | [7] -0.003 | [8] 0.056 | [9] -0.019 | [10] 0.007

NCOR2 (UniProt C9J0Q5)
inactive: [1] 0.063 | [2] -0.028 | [3] 0.116 | [4] 0.018 | [5] -0.014 | [6] -0.055 | [7] 0.011 | [8] -0.052 | [9] 0.079 | [10] -0.07

NSL1 (UniProt Q96IY1)
UniProt Q96IY1, sequence (Q96IY1 whole entry, looked up): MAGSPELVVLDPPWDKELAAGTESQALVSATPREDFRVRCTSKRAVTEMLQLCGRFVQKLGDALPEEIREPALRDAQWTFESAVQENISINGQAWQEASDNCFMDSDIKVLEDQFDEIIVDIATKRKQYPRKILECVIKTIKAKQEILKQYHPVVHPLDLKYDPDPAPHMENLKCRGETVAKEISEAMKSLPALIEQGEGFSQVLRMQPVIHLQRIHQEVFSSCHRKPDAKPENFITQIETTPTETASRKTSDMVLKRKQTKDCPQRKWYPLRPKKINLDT
inactive: [1] -0.003 | [2] -0.032 | [3] 0.051 | [4] 0.001 | [5] -0.033 | [6] 0.094 | [7] -0.01 | [8] -0.047 | [9] 0.034 | [10] 0.006

MTHFD1, A0A384N5Y3
inactive: [1] -0.008 | [2] -0.003 | [3] -0.064 | [4] 0.04 | [5] 0.015 | [6] -0.087 | [7] 0.028 | [8] 0.043 | [9] -0.041 | [10] -0.025

MRPS12 (UniProt O15235)
inactive: [1] 0.006 | [2] -0.024 | [3] -0.019 | [4] 0.003 | [5] -0.022 | [6] -0.022 | [7] 0.048 | [8] 0.03 | [9] 0.036 | [10] -0.003

NQO1 (UniProt P15559)
active: [8] -0.333 | [10] 0.262
inactive: [1] -0.055 | [2] -0.048 | [3] -0.04 | [4] -0.074 | [5] 0.012 | [6] 0.009 | [7] 0.022 | [9] -0.023

OGFR (UniProt Q9NZT2)
inactive: [1] 0.014 | [2] -0.012 | [3] 0.052 | [4] 0.128 | [5] -0.008 | [6] -0.062 | [7] -0.043 | [8] -0.012 | [9] 0.043 | [10] -0.037

OSBP (UniProt P22059)
inactive: [1] -0.101 | [2] -0.046 | [3] 0.007 | [4] 0 | [5] 0.037 | [6] -0.072 | [7] -0.015 | [8] -0.028 | [9] -0.093 | [10] 0.03

ORC5 (UniProt O43913)
UniProt O43913, sequence (O43913 whole entry, looked up): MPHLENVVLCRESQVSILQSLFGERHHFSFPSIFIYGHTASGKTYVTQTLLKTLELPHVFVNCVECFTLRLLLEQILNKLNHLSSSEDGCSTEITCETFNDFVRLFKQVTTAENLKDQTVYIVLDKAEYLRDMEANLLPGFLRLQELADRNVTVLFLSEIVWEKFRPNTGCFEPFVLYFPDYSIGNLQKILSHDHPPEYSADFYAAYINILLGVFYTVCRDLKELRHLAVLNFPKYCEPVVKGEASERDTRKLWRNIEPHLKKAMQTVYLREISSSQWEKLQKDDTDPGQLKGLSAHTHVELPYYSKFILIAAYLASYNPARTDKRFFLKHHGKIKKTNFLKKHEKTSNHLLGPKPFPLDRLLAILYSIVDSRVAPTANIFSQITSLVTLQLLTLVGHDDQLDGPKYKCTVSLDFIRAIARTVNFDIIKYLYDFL
inactive: [1] -0.014 | [2] -0.049 | [3] -0.137 | [4] -0.009 | [5] -0.016 | [6] -0.113 | [7] -0.023 | [8] 0.027 | [9] -0.069 | [10] 0.045

NCOR1 (UniProt O75376)
inactive: [1] 0.046 | [2] -0.028 | [3] 0.018 | [4] 0.031 | [5] -0.022 | [6] -0.03 | [7] -0.009 | [8] -0.034 | [9] -0.028 | [10] 0.006

OSBP2 (UniProt Q969R2)
UniProt Q969R2, sequence (Q969R2 whole entry, looked up): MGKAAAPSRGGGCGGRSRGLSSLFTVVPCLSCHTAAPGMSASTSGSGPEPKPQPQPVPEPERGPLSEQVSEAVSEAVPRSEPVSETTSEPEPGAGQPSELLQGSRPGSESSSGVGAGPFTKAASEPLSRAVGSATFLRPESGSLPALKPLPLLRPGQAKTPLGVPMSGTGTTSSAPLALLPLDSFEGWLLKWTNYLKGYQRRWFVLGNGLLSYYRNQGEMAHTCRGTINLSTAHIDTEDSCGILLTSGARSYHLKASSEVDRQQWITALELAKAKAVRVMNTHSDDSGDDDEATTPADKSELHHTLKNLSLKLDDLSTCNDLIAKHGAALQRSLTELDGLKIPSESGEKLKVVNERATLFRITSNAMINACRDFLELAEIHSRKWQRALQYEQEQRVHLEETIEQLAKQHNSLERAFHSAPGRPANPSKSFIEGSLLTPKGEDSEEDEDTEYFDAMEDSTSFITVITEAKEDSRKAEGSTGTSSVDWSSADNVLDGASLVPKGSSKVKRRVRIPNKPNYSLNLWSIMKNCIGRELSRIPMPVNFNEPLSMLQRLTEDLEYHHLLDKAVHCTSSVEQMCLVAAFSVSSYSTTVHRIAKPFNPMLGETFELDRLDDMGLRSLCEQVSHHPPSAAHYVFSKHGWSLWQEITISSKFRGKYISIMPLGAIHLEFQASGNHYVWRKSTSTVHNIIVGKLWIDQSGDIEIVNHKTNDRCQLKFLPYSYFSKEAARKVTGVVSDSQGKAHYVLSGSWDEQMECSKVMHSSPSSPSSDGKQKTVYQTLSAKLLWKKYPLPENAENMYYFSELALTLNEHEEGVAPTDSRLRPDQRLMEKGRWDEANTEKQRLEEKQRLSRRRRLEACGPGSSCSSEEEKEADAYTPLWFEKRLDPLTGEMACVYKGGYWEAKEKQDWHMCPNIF
inactive: [1] 0.003 | [2] 0.024 | [3] -0.074 | [5] 0.116 | [6] 0.194 | [7] -0.028 | [8] 0.018 | [9] -0.037 | [10] 0.23
active: [4] -0.666

NCAPG (UniProt Q9BPX3)
inactive: [1] -0.029 | [2] 0 | [3] -0.074 | [4] -0.028 | [5] -0.007 | [6] -0.094 | [7] -0.011 | [8] 0.026 | [9] -0.035 | [10] 0.011

NUP205 (UniProt Q92621)
inactive: [1] -0.03 | [2] -0.041 | [3] -0.1 | [4] -0.047 | [5] -0.008 | [6] -0.143 | [7] 0.015 | [8] 0.043 | [9] -0.089 | [10] 0.031

NAA30 (UniProt Q147X3)
inactive: [1] -0.021 | [2] -0.028 | [3] -0.01 | [4] -0.025 | [5] -0.037 | [6] 0.012 | [7] 0.015 | [8] -0.028 | [9] 0.042 | [10] 0.06

NAP1L5 (UniProt Q96NT1)
active: [4] 0.616
inactive: [1] 0.079 | [2] 0.017 | [3] 0.094 | [5] 0.099 | [6] -0.299 | [7] -0.016 | [8] -0.171 | [9] 0.076 | [10] -0.174

NDUFAF5 (UniProt Q5TEU4)
UniProt Q5TEU4, sequence (Q5TEU4 whole entry, looked up): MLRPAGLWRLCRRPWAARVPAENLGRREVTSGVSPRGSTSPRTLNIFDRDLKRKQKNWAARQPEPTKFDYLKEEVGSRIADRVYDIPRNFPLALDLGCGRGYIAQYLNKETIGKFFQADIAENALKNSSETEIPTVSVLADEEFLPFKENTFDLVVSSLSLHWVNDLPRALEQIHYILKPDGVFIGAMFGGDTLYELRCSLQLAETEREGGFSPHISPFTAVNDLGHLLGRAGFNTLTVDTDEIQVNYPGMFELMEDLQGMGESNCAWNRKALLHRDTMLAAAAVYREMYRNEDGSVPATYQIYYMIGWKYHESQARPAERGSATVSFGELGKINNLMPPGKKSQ
active: [5] -0.286
inactive: [1] 0.002 | [2] -0.02 | [3] -0.044 | [4] -0.212 | [6] 0.026 | [7] 0.068 | [8] 0.129 | [9] -0.019 | [10] -0.061
